PubChem BioAssay AID652016 (National Center for Advancing Translational Sciences (NCATS), 2013)
Inconclusive results are not listed. A number with no mark means an inactive call. Activity calls are given as the source filed them. Calls follow the shape of the dose curve; as a rule, active = well fitted inhibition curve with a large enough effect; inconclusive = small, poorly fitted or top-dose-only effect; inactive = flat fitted curve, though single readings scatter.

biological target: Luciferin 4-monooxygenase (Photinus pyralis) (UniProt P08659); assay: qHTS Assay for Inhibitors of Firefly Luciferase from the GSK Published Protein Kinase Inhibitor Set; conditions: purified firefly luciferase, luminescence inhibition; series mostly up to 57.5 µM; activity change, negative = inhibition: at the top concentration
Sequence (P08659 whole entry, looked up): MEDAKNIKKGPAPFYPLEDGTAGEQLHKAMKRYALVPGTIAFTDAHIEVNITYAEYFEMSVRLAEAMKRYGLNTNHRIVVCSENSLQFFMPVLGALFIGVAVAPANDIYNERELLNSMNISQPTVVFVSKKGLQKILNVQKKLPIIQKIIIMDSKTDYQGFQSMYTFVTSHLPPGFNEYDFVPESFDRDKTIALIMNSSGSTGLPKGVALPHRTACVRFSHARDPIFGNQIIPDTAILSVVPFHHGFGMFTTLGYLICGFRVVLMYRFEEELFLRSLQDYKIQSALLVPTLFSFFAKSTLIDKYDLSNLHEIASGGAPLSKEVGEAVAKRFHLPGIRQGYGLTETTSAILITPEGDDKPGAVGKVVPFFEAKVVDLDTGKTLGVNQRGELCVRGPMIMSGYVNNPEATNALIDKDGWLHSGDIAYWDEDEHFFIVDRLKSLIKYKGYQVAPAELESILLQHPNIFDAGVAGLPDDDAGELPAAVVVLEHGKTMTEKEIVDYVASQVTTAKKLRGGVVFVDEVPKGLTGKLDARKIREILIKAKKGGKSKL
Description: FLuc (firefly luciferase) is the prototypical bioluminescent reporter gene from Photinus pyralis.[1] The enzyme catalyzes the oxidation luciferin via luciferin-AMP to produce light. FLuc is used in cell-based reporter gene-based assays for screening small molecule chemical libraries. However, small molecule luciferase inhibitors present in most large chemical libraries are often enriched in the output of high throughput screens using this reporter sometimes complicating interpretation and candidate selection.
RLuc is a bioluminescent reporter gene luciferase from Renilla reniformis, also known as the sea pansy. RLuc uses the luciferin substrate coelenterazine. RLuc is often used in combination with the nonhomologous luciferase FLuc (firefly luciferease) as a trasfection or pathway normalization control. Recently, non-homologous reporters have been described for high throughput screening 'coincidence' reporter gene strategies.
1. Fan F, Wood KV (2007) Bioluminescent assays for high-throughput screening. Assay Drug Dev Technol 5: 127-136.
2. Thorne N, Inglese J, Auld DS (2010) Illuminating insights into firefly luciferase and other bioluminescent reporters used in chemical biology. Chem Biol 17: 646-657.
3. […] Chem Biol 19: 1060-1072.
4. Michelini E, Cevenini L, Mezzanotte L, Coppa A, Roda A (2010) Cell-based assays: fuelling drug discovery. Anal Bioanal Chem 398: 227-238.
5. Cheng KC, Inglese J (2012) A coincidence reporter-gene system for high-throughput screening. Nat Methods 9: 937.
Biochemical firefly luciferase enzyme assay
NCGC Assay Protocol Summary:
Reagents: 50mM Tris acetate, pH 7.5; 10mM Mg acetate; 10uM D-luciferin (Sigma #L9504); 10uM ATP; 0.01% Tween-20; 0.05% BSA; 10nM P. pyralis luciferase (Sigma #L9506)
Control compounds used were two known firefly luciferase inhibitors (compounds (2) and (5) in Auld et al., 2010), and DMSO.
Three microliters containing firefly luciferase substrates in buffer (final concentrations: 50mM Tris acetate, pH 7.5, 10mM Mg acetate, 0.01% Tween-20, 0.05% BSA, 10uM D-luciferin, and 10uM ATP) are dispensed into each well of a Greiner white, solid-bottom 1536-well format plate using a flying reagent dispenser (FRD). These assay plates were then treated with 23nL of compound or DMSO using a Kalypsys pin tool, which allows for delivery of a 7-point interplate titration of each compound to the assay plates (quantitative HTS), with final compound concentrations ranging from approximately 60uM to 300pM. One microliter of firefly luciferase in 50mM Tris-acetate buffer was then delivered by FRD to each well for a final enzyme concentration of 10nM. Luciferase activity was then measured using an Envision plate reader (PerkinElmer), with an average incubation time of 5 min.
% is scaled to controls: 0 for no effect and ±100 for the full control effect; potency is read from the fitted curve at half-maximal effect.

Compound	Potency	activity change, negative = inhibition [%]
CNC(=O)c1cncc(C=Cc2ccccc2Cl)c1	9.19 µM (active)	
Fc1cccc(COc2ccc(Nc3ncnc4sc(-c5cccs5)cc34)cc2Cl)c1		-18.1
NC(=O)c1cccc(Nc2nccc(Nc3cccc4[nH]ncc34)n2)c1	13 µM (active)	
COc1cc2ncn(-c3cc(OCc4ccccc4Cl)c(C(N)=O)s3)c2cc1OC		8.26
COc1cc2ncn(-c3cc(OCc4ccccc4C(F)(F)F)c(C(C)=O)s3)c2cc1OC		11
CC(C)c1ccc2c(N=Nc3ccc(S(N)(=O)=O)cc3)c(O)[nH]c2c1		-12.5
Nc1ncnc2occ(-c3ccc(NC(=O)Nc4cccc(C(F)(F)F)c4)cc3)c12		4.49
FC(F)(F)CNc1nccc(-c2cnn3ncccc23)n1		-26.5
OCCCNc1nccc(-c2c(-c3ccc(F)cc3)nn3cc(C(F)(F)F)ccc23)n1	32.6 µM (active)	
COc1cc(C)c(N(C)C(=O)CN(C)C)cc1Nc1nc(Nc2cccc(F)c2C(N)=O)c2cc[nH]c2n1		-2.27
COC(=O)Nc1nc2ccc(Sc3ccc(NC(=O)Nc4cc(C(F)(F)F)ccc4F)cc3)cc2[nH]1		15
COc1cccc(C=NNc2ncnc3c2cnn3-c2cccc(OC)c2)c1		-14.2
COC(=O)c1cncc(C=Cc2c(C)cc(O)cc2C)c1		-5.74
CCN1CCC(CC(=O)Nc2n[nH]c3nc(-c4cccs4)c(Br)cc23)CC1		3
COc1ccc(-c2nn3ncccc3c2-c2ccnc(Nc3ccc4c(c3)OCCO4)n2)cc1		-11
NS(=O)(=O)c1cccc(Nc2cc(-c3ccc(F)cc3)[nH]n2)c1	11.6 µM (active)	
CNC(=O)c1cc(-c2ccc(F)cc2)cc(-c2ccc(S(=O)(=O)N3CCCC3)cc2)c1N		9.72
Oc1cccc(-c2nc(-c3ccccc3)[nH]c2-c2ccncc2)c1		-4.49
c1ccc(-c2nc3n(c2-c2ccc4c(c2)OCO4)CCC3)nc1		-4.35
N#Cc1c(NC(=O)c2ccccc2F)sc2c1CCCC2	0.819 µM (active)	

Compound	Potency	activity change, negative = inhibition [%]
COc1cc2c(cc1Nc1nc(Nc3cccc(F)c3C(N)=O)c3cc[nH]c3n1)N(C(=O)CN1CCN(C(C)C)CC1)CC2		4.88
FC(F)(F)c1cccc(Nc2nccc(-c3cnn4nc(-c5ccccc5)ccc34)n2)c1		-11.3
NC(=O)c1ccc(-c2nc(-c3ccc4c(c3)OCO4)c(-c3ccccn3)[nH]2)cc1		-16.4
COc1ccccc1Nc1ncc(-c2ccccc2)o1	1.03 µM (active)	
CC(C)=Cc1cccc2[nH]c(O)c(N=Nc3ccc(S(N)(=O)=O)cc3)c12		3.89
Cc1ccc2[nH]c(O)c(N=Nc3ccc(S(N)(=O)=O)cc3)c2c1		-6.27
COc1cc2c(cc1Nc1nc(N3CCc4ccccc43)c3cc[nH]c3n1)N(C(=O)CN(C)C)CC2		3.81
CS(=O)(=O)CCNCc1ccc(-c2ccc3ncnc(Nc4ccc(OCc5cccc(F)c5)c(C(F)(F)F)c4)c3c2)o1		-13
CS(=O)(=O)Nc1ccc(-c2cc(-c3ccccc3)cc(C(N)=O)c2N)cc1		24.7
NCc1ccc(-n2c(-c3nonc3N)nc3cnccc32)cc1		12.6
Cc1ccc(C(=O)NC2CCCCC2)cc1-c1ccc(C(=O)NCC2CC2)cc1		-11
COc1cc2ncn(-c3cc(OCc4ccccc4C(F)(F)F)c(C(N)=O)s3)c2cc1OC		-6.98
Fc1ccc(-c2ncn(C3CCNCC3)c2-c2ccnc(Oc3ccc(F)c(F)c3)n2)cc1		3
CS(=O)(=O)CCNCc1ccc(-c2ccc3ncnc(Nc4ccc(OCc5cccc(C(F)(F)F)c5)cc4)c3c2)o1		0.519
FC(F)(F)c1ccc(-c2nn3ncccc3c2-c2ccnc(Nc3ccc4c(c3)OCCO4)n2)cc1		-13.8
NS(=O)(=O)c1ccc(N=Nc2c(O)[nH]c3ccc(C(=O)NCc4ccncc4)cc23)cc1		10.1
Fc1ccc(-c2nn3ccccc3c2-c2ccncc2)cc1	1.16 µM (active)	
CCS(=O)(=O)c1ccc(OC)c(Nc2ncc(-c3cccc(C(C)=O)c3)o2)c1		-1.52
CC1=C(C(=O)Nc2cc(Cl)c3[nH]ncc3c2)C(c2ccc(C(F)(F)F)cc2)CC(=O)N1 (stereo not given)		7.74
CC(Oc1cc(-n2cnc3ccc(OCC(O)CO)cc32)sc1C(N)=O)c1ccccc1Cl (stereo not given)		6.05
